The whole screen tested about 310,000 compounds, of which about 18,000 (5.8%) were called active. Roughly 22% stayed inconclusive and do not appear here. The entries come from a sample that favours actives as a whole. A number with no mark means an inactive call. Calls come from the whole dose curve; as a rule, active = well fitted inhibition curve with a large enough effect; inconclusive = small, poorly fitted or top-dose-only effect, or another doubt; inactive = no such curve, though single readings can be large or run the other way.
Assay: Primary qHTS for delayed death inhibitors of the malarial parasite plastid, 48 hour incubation
Details: P. falciparum luciferase growth in erythrocytes; series mostly up to 28.7 µM; activity change, negative = inhibition: at the top concentration
Description: The goal of this screen is to discover new antimalarial compounds that act by inhibiting the development of the apicoplast in the malarial parasite Plasmodium falciparum. The biochemical processes that make this organelle essential for erythrocytic stage parasites are not well understood. However, antibiotics such as azithromycin and tetracycline, which target the apicoplast translational machinery, have a potent antimalarial effect.
We have developed a cell-based assay that measures parasite growth based on the expression of an integrated copy of a firefly luciferase reporter. To detect small molecules that cause this "delayed death" phenotype, erythrocytes infected with the luciferase-expressing parasites were incubated with compounds for either one or two generations, corresponding to 48 and 96 hours, respectively. Compounds that inhibit parasite growth in the second generation, but not the first, should be enriched in antimalarials that target the apicoplast. Growth inhibition is detected by a decrease in luciferase activity.
Assay Provider: David Fidock and Eric Ekland, Columbia University
Keywords: NIH Roadmap, MLPCN, MLI, MLSMR, qHTS, NCGC, qHTS, malaria, luciferase, viability
Four microliters of culture medium (RPMI 1640 with 0.5% w/v Albumax (GIBCO), 24 mM sodium bicarbonate and 10 ug/mL gentamycin) were dispensed by a Multi-drop Combi into white solid 1536-well plates (Grenier) and 23 nL compound was added by a pin tool. Four microliters of infected erythrocytes (2% hematocrit, 0.1% parasitemia final concentration) in culture medium were dispensed and the plates incubated for 48 hours at 37 C in 5% CO2. Two microliters of luciferase detection reagent was added and luminescence was detected by a ViewLux (PerkinElmer) reader.
% is set by controls: 0 for no effect and ±100 for the full control effect; potency is the fitted concentration of half-maximal effect.

Compound	activity change, negative = inhibition	Potency
COc1ccc(S(=O)(=O)Nc2ccccc2C(=O)N2CCCC2)cc1C	8.32%	–
CCCSc1nc(NCc2ccco2)c2c3c(sc2n1)COC(C)(CC)C3 (stereo not given)	–	9.28 µM (active)
CCCCCn1c(=O)c(C(=O)NCc2ccccc2)c(O)c2ccccc21	–	9.28 µM (active)
COC(=O)c1ccc(OC(=O)c2cnccn2)cc1	10.3%	–
COc1ccc(C(=O)OCC(=O)Nc2ccc3[nH]c(=O)[nH]c3c2)c(OC)c1OC	2.5%	–
Cc1ncoc1C(=O)NCCC(c1ccccc1)c1ccccc1	3.18%	–
Cc1cccc(C(=O)Nc2nnc(S(=O)(=O)N3CCCCCC3)s2)c1	66.9%	–
CC1CCCCN1C(=S)NCc1ccccc1 (stereo not given)	1.1%	–
CN1CCN(C(=O)c2ccccc2NC(=O)COc2ccccc2Cl)CC1	14.6%	–
O=C(Nc1ccc2c(c1)OCO2)C1CC1(Cl)Cl (stereo not given)	34.4%	–
CCN(C(=O)COC(=O)c1sccc1C)c1c(N)n(Cc2ccccc2)c(=O)[nH]c1=O	7.91%	–
Cc1cc(C)cc(OCC(=O)OCC(=O)NC2CCCC2)c1	54.4%	–
CN(C)c1nc(Nc2ccc(Cl)c(Cl)c2)nc(N(C)C)n1	-29.2%	–
Cc1ccc(CN2C(=O)CCC2C(=O)NCCCN2CCCCC2C)cc1 (stereo not given)	27%	–
C=C(C)COc1ccc(-c2nc(N)ncc2-c2ccccc2OC)c(O)c1	-82.5%	–
COc1ccc(N(CC(=O)NCc2ccc(F)cc2)C(=O)CCC(=O)Nc2nccs2)cc1	9.32%	–
COc1ccc(CNC(=O)C(c2ccc(O)cc2)N(Cc2ccco2)C(=O)c2snc(C(N)=O)c2N)cc1 (stereo not given)	–	13.1 µM (active)
COCCCNC(=O)C1CC(=O)N(CCc2ccc(F)cc2)C1 (stereo not given)	34.4%	–
CCN1CCN(c2nc(Nc3cc(OC)ccc3OC)nc(Nc3cc(OC)ccc3OC)n2)CC1	–	9.28 µM (active)
CCOc1ccccc1C(=O)NCCCn1ccnc1	-3.08%	–
CN(Cc1cnccn1)C(=O)c1cc(COc2cccc(C(F)(F)F)c2)on1	-2.2%	–
Clc1nc(NC2CCCC2)nc(N2CCOCC2)n1	-29.6%	–
CCNC(=S)Nc1ccc(OC(F)(F)F)cc1	9.67%	–
CCCn1c(N)c(C(=O)CSc2nnc3n2CCCCC3)c(=O)[nH]c1=O	-8.92%	–
CS(=O)(=O)c1sc(C(=O)NC(=S)Nc2ccc(OC(F)(F)F)cc2)c2c1C=CCC2	–	2.62 µM (active)
CCCCOC(=O)c1[nH]c(C)c(C(=O)OC)c1C	-28.2%	–
CCc1nc2ccc(C(=O)N3CCN(c4cccc(Cl)c4)CC3)cc2nc1CC	0.767%	–

Compound	activity change, negative = inhibition	Potency
COc1cc(CCC(=O)N2CCN(c3ccccc3Cl)CC2)cc(OC)c1OC	1.7% [at 0.00184 µM]	–
Cn1nc([N+](=O)[O-])nc1Sc1ccc(C(C)(C)C)cc1	–	13.1 µM (active)
CCCCOCCCNC(=O)c1ccccc1OCC	–	10.4 µM (active)
COc1ccc(S(=O)(=O)N2CCOCC2)cc1C(=O)NC1CCCCC1	3.9%	–
Cn1c(=N)n(CC(O)c2ccccc2)c2ccccc21 (stereo not given)	80.1%	–
COc1ccc(C(=O)Nc2cccnc2)cc1C(=O)Nc1cccnc1	-3.21%	–
NC(=O)COc1ccccc1C(=O)NC12CC3CC(CC(C3)C1)C2	11.3%	–
Cc1ccc2nc(-c3ccc(NC(=O)c4cccnc4)cc3)oc2c1	–	9.28 µM (active)
Cc1ccccc1CSCCNC(=O)c1ccc(Cl)c(S(=O)(=O)N2CCOCC2)c1	–	11.7 µM (active)
COc1cc(OC)c(C(=S)N2CCCC2)cc1OC	-9.05%	–
Cc1ccc(C(=O)Nc2ncccc2C)cc1S(=O)(=O)N1CCOCC1	-10%	–
CN(C(=O)CN1C(=O)NC(C)(CCc2ccccc2)C1=O)c1ccccc1 (stereo not given)	-15.5%	–
COC(=O)c1ccccc1Sc1c(/C=N/OCc2ccc(Cl)cc2)c(C(F)(F)F)nn1C	–	1.85 µM (active)
O=C(c1ccccc1-c1ccccc1)N1CCOCC1	9.71%	–
N#Cc1cccc(NC(=O)C2CCCN(C(=O)c3ccc(Cl)cc3)C2)c1 (stereo not given)	–	9.28 µM (active)
C=CCc1cccc(/C=N/NC(=O)COc2ccc(-n3cnnn3)cc2)c1O	-22%	–
COc1ccc(S(=O)(=O)N2CCOCC2)cc1NC(=O)CSc1cc(C)ccc1C	-13.2%	–
CCOC(=O)N1CCN(CCC(=O)Nc2cc(OC)ccc2OC)CC1	0.985%	–
CCNS(=O)(=O)c1ccc(CCC(=O)N2CCN(c3cc(Cl)ccc3C)CC2)cc1	149%	–
CCC(C)NC(=O)C1c2ccccc2C(=O)N1Cc1ccccc1 (stereo not given)	-1.99%	–
CCC(c1nnc(SCC(=O)NNC(=O)c2ccccc2)n1Cc1ccccc1)N(C)C (stereo not given)	2.43%	–
O=C(Nc1ccc(N2CCCCC2)cc1)c1cc(S(=O)(=O)N2CCOCC2)ccc1F	17.7%	–
COC(=O)[C@]1(C)CCC[C@@]2(C)C3CC[C@]4(OC(C)=O)C[C@@]3(CCC21)CC4=NO (stereo not given in full)	0%	–
CC(C)n1c(C(O)c2ccccc2)nc2ccccc21 (stereo not given)	-25.1%	–
COc1ccc(CN(C)C(=O)Cc2ccsc2)c(OC)c1OC	–	13.1 µM (active)
O=C(O)/C=C/c1cn(-c2ccccc2)nc1-c1cccs1	43.4%	–
NS(=O)(=O)c1ccc(CCNC(=O)CN2C(=O)c3ccccc3S2(=O)=O)cc1	11.6%	–

Compound	activity change, negative = inhibition	Potency
Cc1ccccc1N1CC(C(=O)Nc2ccc3c(c2)OCO3)CC1=O (stereo not given)	5.88%	–
O=C(CSc1nc2ccccc2c(=O)n1CCCO)NC1CC1	15.6%	–
O=C(CN(CC1CCCO1)C(=O)CNS(=O)(=O)c1ccc(Cl)cc1)NCc1ccccc1 (stereo not given)	3.72%	–
O=C(NCCc1ccccc1)c1ccc2c(c1)N(Cc1ccccc1)CCS2	-14.5%	–
CN1CCN(NC(=O)Nc2ccc(Br)cc2)CC1	84%	–
CCN(C(=O)CSc1ncnc2sccc12)c1c(N)n(Cc2ccccc2)c(=O)[nH]c1=O	3.4%	–
Cc1cccc(NC(=O)c2cccc(C(=O)Nc3cccc(C)c3C)n2)c1C	29.5%	–
CC(C)C(=O)N1CC(=O)Nc2ccc(F)cc2C1c1ccc(F)cc1 (stereo not given)	-8.58%	–
O=C(NCC(c1ccco1)N1CCc2ccccc2C1)c1ccccc1Cl (stereo not given)	-23.2%	–
O=C(NCC(=O)N1CCCCCCC1)c1ccccc1Cl	51.7%	–
O=C(NCCCN1CCCCC1)C1CC(=O)N(CCc2ccccc2)C1 (stereo not given)	28%	–
COc1cc([N+](=O)[O-])cc([N+](=O)[O-])c1NC(=O)N1CCOCC1	8.08%	–
COc1ccc(CCNC(=O)C2CCCN(S(=O)(=O)c3ccc(OC)cc3)C2)cc1 (stereo not given)	–	9.28 µM (active)
COc1cccc(CNC(=O)C2CC(=O)N(C3CCCCCCC3)C2)c1 (stereo not given)	-13.4%	–
CCC1CCC2(CC1)NC(=O)N(CC(=O)Nc1ccc(OC)cc1)C2=O (stereo not given)	37%	–
COC(=O)C1=C(C)N(C)C(C)=C(C(=O)OC)C1c1cccc(Br)c1	–	8.28 µM (active)
COc1cccc2cc(C(=O)NCc3ccc(C)cc3)c(=N)oc12	2.8%	–
C#CCOCCOCCOCCNc1nc(N2CCN(C(=O)CCCCCCCCCCNC(=O)[C@H](CCCCN)n3cc(C)nn3)CC2)nc(N2CCN(C(=O)CCCCCCCCCCNC(=O)[C@H](CO)n3cc(CCCSC)nn3)CC2)n1	–	0.586 µM (active)
CCOC(=O)c1ccc(-c2ccc(C(=O)Nc3cccnc3)o2)cc1	–	2.62 µM (active)
O=C(/C=C\c1cn(-c2ccccc2)nc1-c1cccs1)N1CCOCC1	45.5%	–
CCC(C)(C)NC(=O)C(c1ccccn1)N(C(=O)c1csnn1)c1ccccc1 (stereo not given)	1.07%	–
COc1ccc(Nc2nnc(C)c3ccccc23)cc1	35.9%	–
CC1=CC(C)(C)Nc2ccc(OC(=O)C(Cc3ccccc3)N3C(=O)C4CCCCC4C3=O)cc21 (stereo not given)	–	13.1 µM (active)
NC(=O)c1ccsc1NC(=O)COC(=O)Cc1n[nH]c(=O)c2ccccc12	31.2%	–
COc1ccc(C2(C)NC(=O)N(CC(=O)c3ccc4c(c3)OCO4)C2=O)cc1 (stereo not given)	19.8%	–
CCN(CC)P(=O)(Oc1cccc(C)c1)N(CC)CC	-9.58%	–
CC1CCCN(CCCNC(=O)CN2C(=O)COc3ccc(S(=O)(=O)N4CCOCC4)cc32)C1 (stereo not given)	16%	–

Compound	activity change, negative = inhibition	Potency
CC(Sc1nnc(-c2ccccc2F)n1C1CC1)C(N)=O (stereo not given)	10.9%	–
CCCNC(=O)c1ccc(Cl)c(Cl)c1	27.8%	–
CC(C)c1ccc(OCC(O)CN2CCN(c3ccccn3)CC2)cc1 (stereo not given)	0%	–
COc1ccc(NC(=O)CN(C)CC(=O)Nc2cccc(C(F)(F)F)c2)cc1	245%	–
O=S(=O)(NC1CC1)c1ccc(Cl)cc1	37.1%	–
CCOc1ccc(C(O)Cc2nc3ccccc3n2C)cc1 (stereo not given)	48.9%	–
O=C1N/C(=C/c2cccs2)C(=O)N1Cc1ccc(F)cc1	-9.77%	–
Cc1nn(-c2ccccc2)c(C)c1NC(=O)COc1ccc(Cl)cc1Cl	-13.7%	–
CCOC(=O)c1c(-c2ccccc2)oc2ccc(OCC(N)=O)cc12	-8.34%	–
S=C(NCCc1ccccc1)N1CCCCC1	316%	–
O=C(Nc1nnc(C2CC2)s1)c1cc(Cl)sc1Cl	10%	–
Cc1c(C(=O)N2CCCC2)c(S(=O)(=O)NCC(C)c2ccccc2)c(C)n1C (stereo not given)	2.4%	–
COC(=O)C1=C(c2cccc(OCc3ccccc3)c2)C[C@@H]2CC[C@H]1N2C(=O)NNCc1ccccc1	–	8.28 µM (active)
COc1ccc(C2(C)ON(c3ccccc3C(F)(F)F)C2=O)cc1 (stereo not given)	–	6.57 µM (active)
COC(=O)[C@@H](Cc1ccccc1)NC(=O)NCCc1ccccc1	12.7%	–
CCCC[C@@H]1CN=C(N)N1CCc1cc(C(F)(F)F)cc(C(F)(F)F)c1	–	5.22 µM (active)
O=C(NCc1ccncc1)c1ccc(NS(=O)(=O)c2cccc([N+](=O)[O-])c2)cc1	16.4%	–
Cc1c(C)c2c(OCC(=O)NCCCO)cc3c(c2oc1=O)CCC(C)(C)O3	-25.9%	–
COc1ccc(N2CCN(S(=O)(=O)c3ccc4c(c3)N(C(C)=O)CCO4)CC2)cc1	3.93%	–
O=C(CSc1nnc(-c2cccs2)n1Cc1ccccc1)N1CCc2ccccc2C1	–	6.57 µM (active)
Nc1cccc(-c2cc(-c3ccccc3)nc(-c3cccc(N)c3)n2)c1	–	10.4 µM (active)
CCOc1cc2c(cc1OCC)C(C(=O)O)C(c1ccc(OC)c(O)c1)N(C)C2=O (stereo not given)	8.88%	–
CCC1Oc2ccccc2N(CC(=O)NCCCN2CCN(CC)CC2)C1=O (stereo not given)	27%	–
CCCCC(=O)Nc1ccc2c(c1)OCCO2	132%	–
